High-throughput results: PubChem BioAssay, National Center for Advancing Translational Sciences (NCATS)
Compounds with a hit are over-represented: about 10% of the library has one in this group of screens.
MCF10A rerep: A quantitative high throughput screen for small molecules that induce DNA re-replication in MCF 10a normal breast cells; MCF 10A DNA re-replication, Hoechst nuclear intensity, 48 h; Potency, µM (highest dose often 46.1 µM), hits mostly activators; 350,000 compounds, 2.9% hits; AID 624296, 2012; further: nearly all actives have a fitted effect of over 50% in size
SW480 rerep: A quantitative high throughput screen for small molecules that induce DNA re-replication in SW480 colon adenocarcinoma cells; SW480 DNA re-replication, Hoechst DNA content imaging, 48 h; Potency, µM (titrated, usually from 46.1 µM), hits mostly activators; 340,000 compounds, 1.8% hits; AID 624297, 2012; further: nearly all actives have a fitted effect of over 55% in size
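Cells (250 per well) received 23 nL compound or DMSO by pin tool and were kept 48 hr at 37 C, 5% CO2. Nuclei were then stained with Hoechst for 40 min and scanned for DNA content.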
ELG1 repair inh: qHTS screen for small molecules that inhibit ELG1-dependent DNA repair in human embryonic kidney (HEK293T) cells expressing luciferase-tagged ELG1; HEK293T ELG1-luciferase reporter, luminescence, 16 h; DNA damage induced by 5-fluorouridine; Potency, µM (doses to about 46.1 µM), actives largely listed as inhibitors; 330,000 compounds, 2.3% hits; AID 504467, 2011; further: nearly all actives have a fitted effect of over 55% in size
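DMSO vehicle served as the neutral condition. Each well held 2,000 cells given 5-fluorouridine plus compound; after 16 hr at 37 °C/5% CO2, ONE-Glo was added and luciferase measured 30 min later.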
VP16 counter: VP16 counterscreen qHTS for inhibitors of ROR gamma transcriptional activity; Drosophila S2 Gal4-VP16 UAS-luciferase, luminescence, 20 h; Potency, µM (series often up to 53.6 µM), most hits filed as inhibitors; 310,000 compounds, 3.5% hits; AID 2546, 2010;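 further: Gal4-VP16 expression switched on by copper sulfate through the metallothionein promoter; nearly all actives have a fitted effect of over 50% in size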
RORgamma inh: qHTS for inhibitors of ROR gamma transcriptional activity. Drosophila S2 Gal4-RORgamma UAS-luciferase reporter, 20 h. Nuclear receptor ROR-gamma (Mus musculus), P51450. Potency, µM (highest dose often 53.6 µM), most hits filed as inhibitors. 310,000 compounds, 5.4% hits; further: nearly all actives have a fitted effect of over 60% in size
Target sequence (P51450 whole entry, looked up, the tested form may be a part): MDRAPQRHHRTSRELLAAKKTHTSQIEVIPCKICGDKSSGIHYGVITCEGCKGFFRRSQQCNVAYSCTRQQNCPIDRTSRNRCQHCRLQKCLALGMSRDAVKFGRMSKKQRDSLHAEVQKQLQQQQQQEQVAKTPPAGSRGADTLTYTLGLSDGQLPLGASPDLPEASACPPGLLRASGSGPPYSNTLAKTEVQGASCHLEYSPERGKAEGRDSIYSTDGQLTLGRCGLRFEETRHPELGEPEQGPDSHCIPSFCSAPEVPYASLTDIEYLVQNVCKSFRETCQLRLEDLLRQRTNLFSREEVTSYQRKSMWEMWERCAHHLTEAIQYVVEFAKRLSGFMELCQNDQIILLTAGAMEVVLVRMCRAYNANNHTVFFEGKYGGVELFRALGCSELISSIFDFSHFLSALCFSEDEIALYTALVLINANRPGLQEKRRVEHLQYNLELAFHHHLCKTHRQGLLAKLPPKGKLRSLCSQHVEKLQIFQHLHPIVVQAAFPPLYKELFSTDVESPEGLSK
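Schneider cells (Drosophila), stable Gal4 DBD–ROR gamma + UAS-luc; 1 hr cmpd preincubation; Cu2+ induction 700 uM final; 20 hr ambient; luminescence.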
Hits are given with their value; - = inactive; ? = inconclusive; . = not tested or not shown; [ ] = another dose, or the depositor's remark. The call rests on the fitted dose curve; in most records, active means well fitted curve in the direction sought with a large enough effect; inconclusive means small, poorly fitted or top-dose-only effect, or another doubt; inactive means no such curve, though single readings can be large; an effect the other way counts as inactive or inconclusive.

SMILES | MCF10A rerep | SW480 rerep | ELG1 repair inh | VP16 counter | RORgamma inh
COc1ccc(/C=N/n2c(-c3cccs3)n[nH]c2=S)cc1 | - | - | - | ? | 2.82µM
Cc1csc2c(N3CCN(C(=O)Nc4ccc(OC(F)(F)F)cc4)CC3)ncnc12 | ? | - | ? | 12.6µM | ?
CC(C)(C)CC(=O)NC(=S)NCCc1ccccc1 | ? | 10µM | - | 10µM | 7.1µM
COCCNC(=O)C(c1ccc(F)cc1)N(Cc1cccs1)C(=O)CCC(=O)Nc1ccccn1 (stereo not given) | - | - | - | - | -
O=C(NC(=S)N1CCCCCC1)C1CC1 | - | - | - | - | ?
CCN(C[C@H]1N[C@@](CC)(C(=O)OC)[C@H]2C(=O)N(Cc3ccccc3)C(=O)[C@@H]12)C(=O)c1ccccc1 | - | -[9.22 µM] | 21µM | . | .
CCCCOc1ccc(C(=O)NCC(=O)NCCOc2ccccc2OC)cc1 | - | 0.92µM | - | . | .
COc1ccc(C(=O)/C(Br)=C/C(=O)O)cc1 | 21µM | ? | . | - | ?
Cc1c(Nc2cc(Cl)c3nonc3c2[N+](=O)[O-])c(=O)n(-c2ccccc2)n1C | ? | - | ? | 4µM | 4µM
O=C(NCc1ccncc1)C1CCCN1S(=O)(=O)c1ccc(Cl)cc1 (stereo not given) | - | - | - | - | 0.63µM
COc1ccc(CNC(=S)NCc2ccc(F)cc2)cc1 | - | - | - | ? | 11µM
Cn1cc([N+](=O)[O-])c(C(=O)Nc2ccc(C(=O)N3CCCCC3)cc2)n1 | 21µM | 15µM | - | - | -
COc1ccc(CCNC(=O)c2cc3c(=O)n4ccccc4nc3n(CCN3CCOCC3)c2=N)cc1 | 21µM | 23µM | ? | - | -
CN(c1ccccc1)S(=O)(=O)c1ccc(C(=O)Nc2nccs2)cc1 | - | - | ? | ? | -
CSc1nccc(N2CCN(c3ccc(F)cc3)CC2)n1 | - | - | - | 12.6µM | ?
N#Cc1ncc(-c2ccc3c(c2)OCCOCCOCCOCCOCCO3)nc1C#N | - | - | ? | 4.5µM | 11µM
Cc1cc[n+](CC(=O)Nc2cc(C(F)(F)F)ccc2Cl)cc1 | 23µM | - | - | - | -
COc1ccc2sc(-c3ccccc3OC)c(-c3ccc(OC)nc3)c2c1 | 23µM | - | ? | . | .
CCOC(=O)N1CCN(S(=O)(=O)N2CCCC(C(=O)NCCc3ccc(OCC)c(OCC)c3)C2)CC1 (stereo not given) | - | - | - | - | -
COc1cccc(C2=CC(=O)C[C@H](c3ccc4c(c3)OCO4)C2)c1OC | - | - | ? | . | .
CCOC(=O)CCN1C(=O)[C@@H]2[C@H]3C(=CC[C@H]2C1=O)C(=O)[C@H]1O[C@H]1[C@H]3O | . | . | . | -[10 µM] | 2.2µM
Fc1ccc(-c2nnc3ccc(N4CCc5ccccc5C4)nn23)cc1 | - | - | 18µM | - | -
Cc1cccn2c(=O)c3cc(C(=O)NCCc4ccccc4)c(=N)n(CCCn4ccnc4)c3nc12 | ? | - | ? | ? | -
Cc1ccc(C2NC(=O)c3c(sc(C)c3C)N2)c(O)c1 (stereo not given) | ? | 20.6µM | ? | - | ?
CCCN(CC(=O)Nc1ccccc1OC)C(=O)CCC(=O)c1ccc(OCC)cc1 | - | ? | - | . | .
SMILES | MCF10A rerep | SW480 rerep | ELG1 repair inh | VP16 counter | RORgamma inh
Cc1ccc2c(c1)Cc1nc3ccccc3nc1-2 | - | - | ? | 14µM | 10µM
CCN(CC(=O)Nc1cccc(S(=O)(=O)N2CCCC2)c1)CC(=O)Nc1ccccc1OC | - | - | ? | - | 11µM
C=C(C)C(O)/C=C/C=C/c1ccccc1 (stereo not given) | . | . | . | -[10 µM] | -[10 µM]
O=C(O)C[C@H]1c2cc(F)ccc2S(=O)(=O)N1C1CCN(Cc2ccccc2)CC1 | - | - | . | . | .
CN1CCN(c2nc(-c3ccc(Cl)cc3)nc3ccccc23)CC1 | - | - | - | - | -
O=C1C=C(Nc2ccc(F)cc2)c2ccccc2C1=O | ? | 9.2µM | ? | . | .
COC(=O)[C@H](COC(C)(C)C)NC(=O)O[C@@H]1C(=O)c2ccc(OC)cc2O[C@H]1c1ccc2c(c1)OCO2 | . | . | . | - | -
Cc1cc([N+](=O)[O-])ccc1NC(=O)c1cccc(NC(=O)C(C)C)c1 | - | - | ? | - | -
COc1cccc(C(=O)Nc2cccc(-c3nnc(-c4ccco4)o3)c2)c1 | ? | - | 23.1µM | - | -
CCOc1ccccc1C=NNc1ccc([N+](=O)[O-])cn1 | - | ? | . | . | .
CC(=O)c1ccc(S(=O)(=O)N2CCN(C(=O)C3CCCC3)CC2)cc1 | - | - | - | - | -
O=C1C/C(=C\c2c(F)cccc2Cl)N2CCC1CC2 | - | - | - | - | -
CCCCNC(=S)NC(=O)c1ccc([N+](=O)[O-])cc1 | - | - | - | ? | 4.47µM
CCOc1ccccc1NC(=S)NC(=O)C1CC1 | - | - | - | 0.71µM | ?
CC(OC(=O)CN1C(=O)c2ccccc2C1=O)C(=O)NC1CCCCC1 (stereo not given) | - | - | - | - | -
COCCn1c(=S)[nH]c2cc(C(=O)N3CCC(C(N)=O)(N4CCCCC4)CC3)ccc2c1=O | - | - | - | - | -
CCOC(=O)N1CCN(C(=O)CSc2nnc(-c3ccc(Cl)s3)o2)CC1 | . | . | - | - | -
CCc1ccccc1OCC(=O)Nc1cc(S(=O)(=O)N2CCOCC2)ccc1N1CCCCC1 | - | - | ? | . | .
COc1cc2c(cc1OC)/C(=C/C(=O)c1ccc(OC)c([N+](=O)[O-])c1)NCC2 | - | - | ? | - | -
CCC1(c2ccccc2)NC(=O)N(CC(=O)Nc2cc(S(=O)(=O)N3CCOCC3)ccc2OC(C)C)C1=O (stereo not given) | - | - | - | . | .
CN(C)CC(=O)Nc1nc(-c2ccccc2)cs1 | - | - | - | ? | 11µM
O=C(/C=C/c1cccs1)Nc1cccc(NC(=O)/C=C/c2cccs2)n1 | 18µM | - | 16µM | - | ?
NNc1nc2c(Cl)c(Cl)ccc2s1 | ? | - | ? | ? | ?
Cc1nc(CNC(=O)CC2C(=O)NCCN2Cc2cccc(Oc3ccccc3)c2)cs1 (stereo not given) | - | - | - | - | -
Cc1ccccc1NC(=O)CCCC(=O)c1ccccc1 | - | - | - | - | -
SMILES | MCF10A rerep | SW480 rerep | ELG1 repair inh | VP16 counter | RORgamma inh
CC12CCC(=O)N1C(C(=O)Nc1nccs1)CS2 (stereo not given) | - | - | - | . | .
CN(C)C(=O)c1ccc(NC(=O)COC(=O)C2CCN(S(=O)(=O)c3ccc4c(c3)OCCO4)CC2)cc1 | - | - | - | . | .
Cn1c(NN)nc2ccccc2c1=O | - | - | - | - | ?
CNc1cc(CSc2ccc(Cl)cc2)nc(C)n1 | - | 5.2µM | ? | ? | -
COc1ccc(/C=C/C(=O)NC2CCN(Cc3ccccc3)CC2)cc1OC | - | - | - | - | -
CC1=CC(=O)C(C(C)C)=C/C1=N/OS(=O)(=O)c1ccccc1 | 2.91µM | 0.731µM | ? | 2µM | 2.82µM
